Measured values published in the supplement of paper PMC6555819.

The sequences below were run on VDR:RXRa (NR concentration 270 nM, RXRa partner concentration 90 nM) (assay: PBM binding z-score (relative to random genomic background probes); higher = stronger binding; sequences stand for … in GC…GCGATTGACAGCGTAGAATGAAGG).
Description: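 Protein-binding microarray (Agilent 4x180K custom design, double-stranded 60-nt probes: 5' GC cap, 34-nt variable region, 24-nt constant primer region; full probe sequence given). Purified or IVT nuclear receptor:RXRα heterodimers (3:1 NR:RXRα, mostly 270:90 nM) or homodimers were incubated for 1 h in PBS with 2% milk and no ligand, then detected with Alexa488 antibodies. Fluorescence from o1-orientation probes (~5 replicates averaged) was converted to z-scores against 500 random hg19 background probes. Variable regions are seed direct-repeat (DR0–DR5) sites, all their single-nucleotide variants and half-site ablations.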
CGAACTAGGTCACCAGGACACTGAAGAGGTTGGA showed a PBM binding z-score of 2.56. TCTAGTTGGTTACGGAGGTCACACACGACGGGTA gave a PBM binding z-score of 4.27. In the case of TCGAGTAGGTTACGGGGGCATTTAGGGATGAAGA, the PBM binding z-score is reported as 3.96. In the case of CCTACTGGGCCAAAGGTCATTGACTCCAATGCTC, the PBM binding z-score is reported as 4.58. Sequence CCGAGTAGGTTACGAGGGGGCATTCCGTGCGAAT has a PBM binding z-score of 4.84. TAGAGTAGGTTACGGGGGCATTCAGGGATGAAGA showed a PBM binding z-score of 4.09. Work on TTACCAAGGTAAAAGGTCGTTGATGCACGCCTTG yielded a PBM binding z-score of 2.6. CTATGTAGGTTAAGGGGGTGATTCAGTTTGAAAG showed a PBM binding z-score of 3.99. CATACCGGGTCAGCTAGGCCAGAGTAGGGACGGC was tested, and the PBM binding z-score was 2.57. In the case of CGTCAAAGTTCAACTAAGTTAACGTAAAGCACGC, the PBM binding z-score is reported as 5.16. CTATGTAGGTTAAGGGGGTCATTCACTTTGAAAG showed a PBM binding z-score of 7.21. ATAGGTAGGTTAGGGTCATTCAGAAAGTAGGGAA gave a PBM binding z-score of 5.05. TCTAGTTGGTCATGGAGGTCACACACGACGGGTA gave a PBM binding z-score of 5.98. For AGTCAAAGTTCAGGACGAGGTAAAGTAAAGCACG, the PBM binding z-score was 3.01. CTATGGAGGTTAAGGGGGTCATTCAGTTTGAAAG gave a PBM binding z-score of 8.03. In the case of CCTTACGGGTCAAGGTTGTAGCACGGGTGGTACG, the PBM binding z-score is reported as 3.02. CGTCCAAGGTCAAAGGTCAGCGAAGAGATGACGG showed a PBM binding z-score of 6.91. CTAAGTAGGTTAAGGGGGTCATTCAGTTTGAAAG gave a PBM binding z-score of 7.19. GCTGCTAGGTCAACTGAAGGTCAGCTAAAGCTCG was tested, and the PBM binding z-score was 4.15. Sequence CAAACCAGGTCACGAAAGGTCAAAGTCGAATGAC has a PBM binding z-score of 7.16. Sequence TCGAGTAAGTTACGGGGGCATTCAGGGATGAAGA has a PBM binding z-score of 3.01. Work on TCTTGTAGATCAAAGGTCAAGAAAGCCGAAGCCT yielded a PBM binding z-score of 4.14. With TCTTGTAGATCAAAGGTTAAGACAGCCGAAGCCT the PBM binding z-score was 1.68. TAGCCTAGGTGATTGGGCCAGTATAGTACGCATC was tested, and the PBM binding z-score was -0.57. CCTAGTTGGTCAAGGTCACACATGCTATAGGTAC showed a PBM binding z-score of 4.33. Work on AATACAGGGTCACTGGGCCAGAGTAGGTACGAAT yielded a PBM binding z-score of 4.65. CGAACTAGATCACCAGGACAGTGAAGAGGTTGGA showed a PBM binding z-score of -0.366. CCTACTGGGTCATTCAGAGGTCATTGATCATATG gave a PBM binding z-score of 6.25. With CGAACTAGGTCACGAGGACAGTGAAGAGGTTGGA the PBM binding z-score was 2.75. CTATGTAGGTTAAGGGTGTCATTCAGTTTGAAAG showed a PBM binding z-score of 3.24. CTATGTAGGTTAAGGGGATCATTCAGTTTGAAAG gave a PBM binding z-score of 2.59. TCTCGGAGGACACGAAACGTCAGAGCTCGACATC showed a PBM binding z-score of -0.163. In the case of CGAACTAGGTCACCAGGACATTGAAGAGGTTGGA, the PBM binding z-score is reported as 2.31. For AACGAAAGGTCGACGAGGTGAGTATACACCGTTT, the PBM binding z-score was 5.12. With CTCTGTAGGTTAAGGGGGTCATTCAGTTTGAAAG the PBM binding z-score was 7.66. TAGCCTAGGCCATGGGCCAGTATACCACGCGAAC gave a PBM binding z-score of -0.852. Sequence CAAACTAGGTCACCGTAAGGTCAAAGTCCGCATG has a PBM binding z-score of 6.28. CGAACTAGGTCACCAGGTCAGTGAAGAGGTTGGA gave a PBM binding z-score of 3.92. In the case of TGAATGAGGTCAAAGATCAGGGAACGTGGCGTCG, the PBM binding z-score is reported as 5.6. In the case of GCTAGTTTGTCAGTAAAAGGTCACACACCGGTCG, the PBM binding z-score is reported as 3.95.
